# Legend:
# Assay in all cases: SPOT peptide array binding signal intensity (averaged, normalized) (arbitrary units (background-subtracted, floor 0; scale differs between SH3 domains)); higher = stronger binding of the SH3 domain to the peptide
# AgAbp1 = biological target: AgAbp1
# Protocol: (§1)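 GST-tagged SH3 domains from S. cerevisiae (Sc), A. gossypii (Ag), C. albicans (Ca) and S. pombe (Sp) were incubated at 10 ug/ml overnight at 4 C on cellulose SPOT membranes carrying 292 synthetic 15-mer peptides mined from the S. cerevisiae proteome (cysteines replaced by serines). Binding was detected with anti-GST antibody, HRP secondary and chemiluminescence, quantified with Genespotter, and reported as normalized spot intensities averaged over biological replicates.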
# AgBbc1 = biological target: AgBbc1
# Protocol: as §1
# AgBem1-D1 = biological target: AgBem1-D1
# Protocol: as §1
# AgBzz1-D1 = biological target: AgBzz1-D1
# Protocol: as §1
# AgBzz1-D2 = biological target: AgBzz1-D2
# Protocol: as §1
# AgCyk3 = biological target: AgCyk3
# Protocol: as §1
# AgFus1 = biological target: AgFus1
# Protocol: as §1
# AgHof1 = biological target: AgHof1
# Protocol: as §1
# AgHse1 = biological target: AgHse1
# Protocol: as §1
# AgLsb1 = biological target: AgLsb1
# Protocol: as §1
# AgLsb4 = biological target: AgLsb4
# Protocol: as §1
# AgMyo5 = biological target: AgMyo5
# Protocol: as §1
# AgNbp2 = biological target: AgNbp2
# Protocol: as §1
# AgRvs167 = biological target: AgRvs167
# Protocol: as §1
# AgSho1 = biological target: AgSho1
# Protocol: as §1
# AgSla1-D1-D2 = biological target: AgSla1-D1-D2
# Protocol: as §1
# AgSla1-D3 = biological target: AgSla1-D3
# Protocol: as §1
# CaAbp1-D1 = biological target: CaAbp1-D1
# Protocol: as §1
# CaAbp1-D2 = biological target: CaAbp1-D2
# Protocol: as §1
# CaBbc1 = biological target: CaBbc1
# Protocol: as §1
# CaBem1-D1 = biological target: CaBem1-D1
# Protocol: as §1
# CaBzz1-D1 = biological target: CaBzz1-D1
# Protocol: as §1
# CaBzz1-D2 = biological target: CaBzz1-D2
# Protocol: as §1
# CaCyk3 = biological target: CaCyk3
# Protocol: as §1
# CaFus1 = biological target: CaFus1
# Protocol: as §1
# CaHof1 = biological target: CaHof1
# Protocol: as §1
# CaHse1 = biological target: CaHse1
# Protocol: as §1
# CaLsb1 = biological target: CaLsb1
# Protocol: as §1
# CaLsb4 = biological target: CaLsb4
# Protocol: as §1
# CaMyo5 = biological target: CaMyo5
# Protocol: as §1
# CaNbp2 = biological target: CaNbp2
# Protocol: as §1
# CaRvs167 = biological target: CaRvs167
# Protocol: as §1
# CaRvs167-3 = biological target: CaRvs167-3
# Protocol: as §1
# CaSho1 = biological target: CaSho1
# Protocol: as §1
# CaSla1-D1-D2 = biological target: CaSla1-D1-D2
# Protocol: as §1
# CaSla1-D3 = biological target: CaSla1-D3
# Protocol: as §1
# ScAbp1 = biological target: ScAbp1
# Protocol: as §1
# ScBbc1 = biological target: ScBbc1
# Protocol: as §1
# ScBem1-D1 = biological target: ScBem1-D1
# Protocol: as §1
# ScBzz1-D1 = biological target: ScBzz1-D1
# Protocol: as §1
# ScBzz1-D2 = biological target: ScBzz1-D2
# Protocol: as §1
# ScCyk3 = biological target: ScCyk3
# Protocol: as §1
# ScFus1 = biological target: ScFus1
# Protocol: as §1
# ScHof1 = biological target: ScHof1
# Protocol: as §1
# ScHse1 = biological target: ScHse1
# Protocol: as §1
# ScLsb1 = biological target: ScLsb1
# Protocol: as §1
# ScLsb2 = biological target: ScLsb2
# Protocol: as §1
# ScLsb3 = biological target: ScLsb3
# Protocol: as §1
# ScLsb4 = biological target: ScLsb4
# Protocol: as §1
# ScMyo3 = biological target: ScMyo3
# Protocol: as §1
# ScMyo5 = biological target: ScMyo5
# Protocol: as §1
# ScNbp2 = biological target: ScNbp2
# Protocol: as §1
# ScPex13 = biological target: ScPex13
# Protocol: as §1
# ScRvs167 = biological target: ScRvs167
# Protocol: as §1
# ScSho1 = biological target: ScSho1
# Protocol: as §1
# ScSla1-D1-D2 = biological target: ScSla1-D1-D2
# Protocol: as §1
# ScSla1-D3 = biological target: ScSla1-D3
# Protocol: as §1
# SpAbp1-D1 = biological target: SpAbp1-D1
# Protocol: as §1
# SpBbc1 = biological target: SpBbc1
# Protocol: as §1
# SpBzz1-D1 = biological target: SpBzz1-D1
# Protocol: as §1
# SpBzz1-D2 = biological target: SpBzz1-D2
# Protocol: as §1
# SpCyk3 = biological target: SpCyk3
# Protocol: as §1
# SpHof1 = biological target: SpHof1
# Protocol: as §1
# SpHof1-2 = biological target: SpHof1-2
# Protocol: as §1
# SpHof1-3 = biological target: SpHof1-3
# Protocol: as §1
# SpHse1 = biological target: SpHse1
# Protocol: as §1
# SpLsb1 = biological target: SpLsb1
# Protocol: as §1
# SpLsb4 = biological target: SpLsb4
# Protocol: as §1
# SpMyo1 = biological target: SpMyo1
# Protocol: as §1
# SpNbp2 = biological target: SpNbp2
# Protocol: as §1
# SpPex13 = biological target: SpPex13
# Protocol: as §1
# SpRvs167 = biological target: SpRvs167
# Protocol: as §1
# SpSla1-D1-D2 = biological target: SpSla1-D1-D2
# Protocol: as §1
# SpSla1-D3 = biological target: SpSla1-D3
# Protocol: as §1
binder,measurement,setting,value
VQKRKLPLPGSIASA,SPOT peptide array binding signal intensity,AgAbp1,40
same,SPOT peptide array binding signal intensity,AgBbc1,39.2
same,SPOT peptide array binding signal intensity,AgBem1-D1,7.25
same,SPOT peptide array binding signal intensity,AgBzz1-D1,47.8
same,SPOT peptide array binding signal intensity,AgBzz1-D2,90.2
same,SPOT peptide array binding signal intensity,AgCyk3,0.5
same,SPOT peptide array binding signal intensity,AgFus1,≤ 0
same,SPOT peptide array binding signal intensity,AgHof1,24.6
same,SPOT peptide array binding signal intensity,AgHse1,58.5
same,SPOT peptide array binding signal intensity,AgLsb1,≤ 0
same,SPOT peptide array binding signal intensity,AgLsb4,≤ 0
same,SPOT peptide array binding signal intensity,AgMyo5,6.25
same,SPOT peptide array binding signal intensity,AgNbp2,≤ 0
same,SPOT peptide array binding signal intensity,AgRvs167,0.75
same,SPOT peptide array binding signal intensity,AgSho1,1.5
same,SPOT peptide array binding signal intensity,AgSla1-D1-D2,6.5
same,SPOT peptide array binding signal intensity,AgSla1-D3,≤ 0
same,SPOT peptide array binding signal intensity,CaAbp1-D1,419
same,SPOT peptide array binding signal intensity,CaAbp1-D2,782
same,SPOT peptide array binding signal intensity,CaBbc1,442
same,SPOT peptide array binding signal intensity,CaBem1-D1,13
same,SPOT peptide array binding signal intensity,CaBzz1-D1,94
same,SPOT peptide array binding signal intensity,CaBzz1-D2,44.6
same,SPOT peptide array binding signal intensity,CaCyk3,≤ 0
same,SPOT peptide array binding signal intensity,CaFus1,≤ 0
same,SPOT peptide array binding signal intensity,CaHof1,≤ 0
same,SPOT peptide array binding signal intensity,CaHse1,≤ 0
same,SPOT peptide array binding signal intensity,CaLsb1,≤ 0
same,SPOT peptide array binding signal intensity,CaLsb4,≤ 0
same,SPOT peptide array binding signal intensity,CaMyo5,0.5
same,SPOT peptide array binding signal intensity,CaNbp2,70
same,SPOT peptide array binding signal intensity,CaRvs167,2.17
same,SPOT peptide array binding signal intensity,CaRvs167-3,4.62
same,SPOT peptide array binding signal intensity,CaSho1,≤ 0
same,SPOT peptide array binding signal intensity,CaSla1-D1-D2,118
same,SPOT peptide array binding signal intensity,CaSla1-D3,≤ 0
same,SPOT peptide array binding signal intensity,ScAbp1,100
same,SPOT peptide array binding signal intensity,ScBbc1,30.1
same,SPOT peptide array binding signal intensity,ScBem1-D1,16.5
same,SPOT peptide array binding signal intensity,ScBzz1-D1,21.2
same,SPOT peptide array binding signal intensity,ScBzz1-D2,10
same,SPOT peptide array binding signal intensity,ScCyk3,≤ 0
same,SPOT peptide array binding signal intensity,ScFus1,≤ 0
same,SPOT peptide array binding signal intensity,ScHof1,0.5
same,SPOT peptide array binding signal intensity,ScHse1,63
same,SPOT peptide array binding signal intensity,ScLsb1,≤ 0
same,SPOT peptide array binding signal intensity,ScLsb2,≤ 0
same,SPOT peptide array binding signal intensity,ScLsb3,525
same,SPOT peptide array binding signal intensity,ScLsb4,11.5
same,SPOT peptide array binding signal intensity,ScMyo3,≤ 0
same,SPOT peptide array binding signal intensity,ScMyo5,1.5
same,SPOT peptide array binding signal intensity,ScNbp2,≤ 0
same,SPOT peptide array binding signal intensity,ScPex13,1
same,SPOT peptide array binding signal intensity,ScRvs167,340
same,SPOT peptide array binding signal intensity,ScSho1,50
same,SPOT peptide array binding signal intensity,ScSla1-D1-D2,180
same,SPOT peptide array binding signal intensity,ScSla1-D3,32.5
same,SPOT peptide array binding signal intensity,SpAbp1-D1,174
same,SPOT peptide array binding signal intensity,SpBbc1,0.5
same,SPOT peptide array binding signal intensity,SpBzz1-D1,232
same,SPOT peptide array binding signal intensity,SpBzz1-D2,≤ 0
same,SPOT peptide array binding signal intensity,SpCyk3,15
same,SPOT peptide array binding signal intensity,SpHof1,197
same,SPOT peptide array binding signal intensity,SpHof1-2,253
same,SPOT peptide array binding signal intensity,SpHof1-3,397
same,SPOT peptide array binding signal intensity,SpHse1,34.1
same,SPOT peptide array binding signal intensity,SpLsb1,50.6
same,SPOT peptide array binding signal intensity,SpLsb4,275
same,SPOT peptide array binding signal intensity,SpMyo1,≤ 0
same,SPOT peptide array binding signal intensity,SpNbp2,7
same,SPOT peptide array binding signal intensity,SpPex13,≤ 0
same,SPOT peptide array binding signal intensity,SpRvs167,55.4
same,SPOT peptide array binding signal intensity,SpSla1-D1-D2,16.2
same,SPOT peptide array binding signal intensity,SpSla1-D3,≤ 0
RSKRLFPVRPMATAH,SPOT peptide array binding signal intensity,AgAbp1,39.5
same,SPOT peptide array binding signal intensity,AgBbc1,36.2
same,SPOT peptide array binding signal intensity,AgBem1-D1,89
same,SPOT peptide array binding signal intensity,AgBzz1-D1,13
same,SPOT peptide array binding signal intensity,AgBzz1-D2,11.5
same,SPOT peptide array binding signal intensity,AgCyk3,3
same,SPOT peptide array binding signal intensity,AgFus1,190
same,SPOT peptide array binding signal intensity,AgHof1,3.5
same,SPOT peptide array binding signal intensity,AgHse1,632
same,SPOT peptide array binding signal intensity,AgLsb1,3
same,SPOT peptide array binding signal intensity,AgLsb4,51
same,SPOT peptide array binding signal intensity,AgMyo5,0.5
same,SPOT peptide array binding signal intensity,AgNbp2,218
same,SPOT peptide array binding signal intensity,AgRvs167,4.33
same,SPOT peptide array binding signal intensity,AgSho1,79
same,SPOT peptide array binding signal intensity,AgSla1-D1-D2,469
same,SPOT peptide array binding signal intensity,AgSla1-D3,10.2
same,SPOT peptide array binding signal intensity,CaAbp1-D1,451
same,SPOT peptide array binding signal intensity,CaAbp1-D2,414
same,SPOT peptide array binding signal intensity,CaBbc1,128
same,SPOT peptide array binding signal intensity,CaBem1-D1,7
same,SPOT peptide array binding signal intensity,CaBzz1-D1,53
same,SPOT peptide array binding signal intensity,CaBzz1-D2,51.5
same,SPOT peptide array binding signal intensity,CaCyk3,64.5
same,SPOT peptide array binding signal intensity,CaFus1,402
same,SPOT peptide array binding signal intensity,CaHof1,≤ 0
same,SPOT peptide array binding signal intensity,CaHse1,14.2
same,SPOT peptide array binding signal intensity,CaLsb1,0.5
same,SPOT peptide array binding signal intensity,CaLsb4,502
same,SPOT peptide array binding signal intensity,CaMyo5,≤ 0

# From the supplement of paper PMC4466140
